Reference: the supplement of paper PMC11628255, “Interference of metal ions on the bioluminescent signal of firefly, Renilla, and NanoLuc luciferases in high-throughput screening assays” (Frontiers in Chemistry, 2024)
± gives the standard deviation of the averaged measurements.

Test system: firefly luciferase (FLuc)
Assay: residual bioluminescent signal relative to negative (DMSO) control; higher = less interference (more residual luciferase signal)
Experimental: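 Purified luciferase (FLuc 10 nM + 10 uM D-luciferin; NLuc 10 pM + 10 uM furimazine; RLuc 50 pM + 2 uM coelenterazine) in 384-well plates; metal salt pre-incubated with enzyme 10 min at RT, substrate added and luminescence read after 10 min. Signal normalised to plate DMSO negative control (% N_VALUE = x/mean neg *100); triplicate wells at 0.01, 1 and 5 mM salt.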

[1] = metal salt concentration 0.01 mM, HEPES conditions (100 mM HEPES, 5 mM MgSO4, 10 uM ATP, pH 7.5)
[2] = metal salt concentration 0.01 mM, screening conditions (0.5 mM Tris, 50 mM glycine, 0.5 mM EDTA, 5 mM MgSO4, 10 uM ATP, pH 7.6)
[3] = metal salt concentration 1 mM, HEPES conditions (100 mM HEPES, 5 mM MgSO4, 10 uM ATP, pH 7.5)
[4] = metal salt concentration 1 mM, screening conditions (0.5 mM Tris, 50 mM glycine, 0.5 mM EDTA, 5 mM MgSO4, 10 uM ATP, pH 7.6)
[5] = metal salt concentration 5 mM, HEPES conditions (100 mM HEPES, 5 mM MgSO4, 10 uM ATP, pH 7.5)
[6] = metal salt concentration 5 mM, screening conditions (0.5 mM Tris, 50 mM glycine, 0.5 mM EDTA, 5 mM MgSO4, 10 uM ATP, pH 7.6)

Compound	residual bioluminescent signal [1]	residual bioluminescent signal [2]	residual bioluminescent signal [3]	residual bioluminescent signal [4]	residual bioluminescent signal [5]	residual bioluminescent signal [6]
O=[N+]([O-])[O-].O=[N+]([O-])[O-].O=[N+]([O-])[O-].[Ga+3] [gallium(III) nitrate]	86.3 ± 16%	3.77 ± 5%	72.6 ± 17%	0.264 ± 0.091%	0.679 ± 0.47%	0.474 ± 0.48%
O=[N+]([O-])[O-].[K+] [potassium nitrate]	111 ± 4.3%	100.2 ± 0.6%	116 ± 12%	98.6 ± 7%	86.1 ± 12%	65.5 ± 7.8%
O=[N+]([O-])[O-].[Li+] [lithium nitrate]	92.2 ± 20%	93 ± 5.3%	92.2 ± 40%	85.8 ± 4.8%	90.5 ± 3.9%	74.5 ± 2.7%
O=[N+]([O-])[O-].O=[N+]([O-])[O-].O=[N+]([O-])[O-].[Al+3] [aluminium nitrate]	78.9 ± 7.9%	75.8 ± 6%	0.679 ± 0.47%	0.343 ± 0.17%	0.543 ± 0.23%	90.5 ± 5.5%
O=[N+]([O-])[O-].O=[N+]([O-])[O-].[Zn+2] [zinc nitrate]	3.8 ± 1.2%	81.5 ± 7.4%	1.49 ± 0.85%	0.817 ± 0.28%	1.09 ± 0.85%	0.316 ± 0.079%
O=[N+]([O-])[O-].O=[N+]([O-])[O-].[Cd+2] [cadmium nitrate]	2.44 ± 1.8%	95.2 ± 4.7%	1.09 ± 0.62%	0.343 ± 0.12%	1.09 ± 0.62%	0.211 ± 0.17%
